Assay outcomes from PubChem.
Most compounds without a hit are left out; they make up all but 1.8% or so of the library.
IEC-6 cytotox: kills IEC-6 intestinal cells in KLF5 counter-screen. IEC-6 cytotoxicity, luminescence viability. inhibition, % at 5 µM. hit rate 0.78% among 290,000. AID 1825;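 further: 0% = plate median of test compound wells and 100% = cytotoxic reference compound wells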
KLF5 inhibitor: inhibitors of KLF5 expression; DLD-1 KLF5 promoter-luciferase reporter, luminescence; inhibition, % at 5 µM; hit rate 0.23% among 290,000;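 active means inhibition above a per-plate limit of that plate's mean compound inhibition plus 3 SD, cut at about 60% in these data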;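 further: 0% = DMSO wells and 100% = LY294002 at 200 µM; higher means less KLF5 promoter-driven luciferase light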
APP 5UTR inh: APP translation inhibition. SH-SY5Y APP 5'UTR-luciferase reporter, luminescence. hit rate 0.82% among 190,000. inhibition, % at 2 µM;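 active means inhibition above a set limit, derived from the sample mean plus 3 SD, cut at about 45% in these data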
Ba/F3 V617F tox: reduce viability of Ba/F3 cells dependent on JAK2V617F | inhibition, % at 5.6 µM | Ba/F3 EpoR-JAK2V617F viability, ATP luminescence | hit rate 1.1% among 220,000;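 active means inhibition above the campaign mean plus 3 SD over all tested compounds, cut at about 24% in these data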;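 further: cytokine-independent growth of Ba/F3 cells driven by EpoR plus mutant JAK2; 0% = DMSO-treated cells and 100% = JAK inhibitor I control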
BaF3 parental: reduces parental Ba/F3 cell viability, JAK2V617F counter-screen | AID 1486 | CellTiter-Glo ATP luminescence | hit rate 1.1% among 220,000 | inhibition, % at 5.6 µM;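 active means inhibition above a per-campaign cutoff, the mean inhibition of all tested compounds plus 3 SD, cut at about 27% in these data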;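 further: 0% = DMSO wells and 100% = JAK Inhibitor I control wells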
IEC-6 tox confirm: confirmation of cytotoxic compounds in rat IEC-6 intestinal epithelial cells; shares compounds with IEC-6 cytotox; IEC-6 rat intestinal epithelial viability, luminescence; inhibition, % at 5 µM; hit rate 63% among 1,900; AID 1907;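 further: 0% = vehicle and 100% = reference cytotoxic drug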
* hit, by the source's call. Unless noted, no stated cut-off is given here; in the data, active means inhibition above about 22%; inactive means the rest.

`Cc1cc(C(=O)NC2CCCc3c2cnn3-c2ccc(C)c(C)c2)n(C)n1` (stereo unspecified) gave IEC-6 cytotox 38*, KLF5 inhibitor 21 and IEC-6 tox confirm 27*.
COc1cc(/C=C2/SC(=S)N(CC(=O)NC(C)(C)C)C2=O)cc(OC)c1OC was read as IEC-6 cytotox -1, KLF5 inhibitor -22, APP 5UTR inh 4, Ba/F3 V617F tox 2 and BaF3 parental 5.
For Cc1cc(NCc2ccccn2)n2ncc(-c3ccc(Cl)cc3)c2n1 the results were IEC-6 cytotox 29*, KLF5 inhibitor -14, Ba/F3 V617F tox -2, BaF3 parental 0 and IEC-6 tox confirm 30*.
Nc1ccc(Br)c2cccnc12 was read as IEC-6 cytotox 11, KLF5 inhibitor 15, APP 5UTR inh 6, Ba/F3 V617F tox -3 and BaF3 parental 9.
For O=S(=O)(NC1c2cccc3cccc(c23)C1N1CCNCC1)c1ccc(Cl)cc1 (stereo unspecified) the results were IEC-6 cytotox 36*, KLF5 inhibitor 10, APP 5UTR inh -13, Ba/F3 V617F tox 6, BaF3 parental 11 and IEC-6 tox confirm 8.
O=C(Nc1ccc(-c2nc3ccccc3[nH]2)cc1)c1c(F)c(F)c(F)c(F)c1F was read as IEC-6 cytotox -2, KLF5 inhibitor -17, APP 5UTR inh -5, Ba/F3 V617F tox -2 and BaF3 parental 1.
`Cc1nc2ccc(NC(=O)c3ccccc3)cc2s1` gave IEC-6 cytotox -1, KLF5 inhibitor -94, APP 5UTR inh -82, Ba/F3 V617F tox -1 and BaF3 parental 2.
Screening CCN(c1ccccc1)S(=O)(=O)c1ccc(Cl)c(NC(=O)COC(=O)c2cc(O)c3ccccc3c2O)c1 returned IEC-6 cytotox 32*, KLF5 inhibitor 8, Ba/F3 V617F tox -3, BaF3 parental -3 and IEC-6 tox confirm 7.
`CCOC(=O)C1=NN(C(C)=O)C2(CC(=O)N(c3ccc(C)c(C)c3)C2=O)C1` (stereo unspecified) gave IEC-6 cytotox 0, KLF5 inhibitor 2, APP 5UTR inh -6, Ba/F3 V617F tox 2 and BaF3 parental 3.
`Cc1ccc(OCC(=O)NCCNC(=O)c2ccco2)cc1C` gave IEC-6 cytotox -2 and KLF5 inhibitor -35.
Screening c1ccc(CCNc2ncnc3sccc23)nc1 returned IEC-6 cytotox 2, KLF5 inhibitor -41, APP 5UTR inh -28, Ba/F3 V617F tox 6 and BaF3 parental 13.
COc1ccc2[nH]c3c(N4CCc5ccccc5C4)ncnc3c2c1 was read as IEC-6 cytotox 77*, KLF5 inhibitor 40, Ba/F3 V617F tox 76*, BaF3 parental 78* and IEC-6 tox confirm 66*.
Screening O=C(O)c1cccnc1Nc1ccc(Cl)cc1 returned IEC-6 cytotox 34*, KLF5 inhibitor -11, APP 5UTR inh -10, Ba/F3 V617F tox 28*, BaF3 parental 33* and IEC-6 tox confirm 23*.
For COc1ccc(OC(=O)COc2ccc(Cl)cc2)cc1 the results were IEC-6 cytotox -8 and KLF5 inhibitor -55.
For Cc1ccc(Nc2cc(C)nn2-c2nc(C)cc(=O)[nH]2)cc1 the results were IEC-6 cytotox 101*, KLF5 inhibitor 41, APP 5UTR inh 92*, Ba/F3 V617F tox 100*, BaF3 parental 98* and IEC-6 tox confirm 101*.
`CCC(C(=O)Nc1cc(Cl)c(OC)cc1OC)c1ccccc1` (stereo unspecified) gave IEC-6 cytotox 3, KLF5 inhibitor 0, APP 5UTR inh 0, Ba/F3 V617F tox 1 and BaF3 parental 8.
For COc1ccc(-c2nn(-c3ccccc3)cc2/C=N/O)cc1OC the results were IEC-6 cytotox 27*, KLF5 inhibitor -54 and IEC-6 tox confirm 14.
Screening Cc1ccc(C(=O)CSC2=C(C#N)C(c3ccco3)C3=C(CCCC3=O)N2)cc1 (stereo unspecified) returned IEC-6 cytotox 45*, KLF5 inhibitor 4, APP 5UTR inh 46*, Ba/F3 V617F tox 1, BaF3 parental 4 and IEC-6 tox confirm 52*.
COc1ccc(OC)c(/C=N/NC(=O)c2ccc(Cn3cc([N+](=O)[O-])cn3)o2)c1 was read as IEC-6 cytotox -9, KLF5 inhibitor -30, APP 5UTR inh 4, Ba/F3 V617F tox -5 and BaF3 parental 3.
Screening Cc1cc(SCC(=O)NCC2CCCO2)nc2ccccc12 (stereo unspecified) returned IEC-6 cytotox -2 and KLF5 inhibitor -21.
CC(=O)c1ccc(N/N=C(/C(N)=O)C2=NC(C)(C)Cc3ccccc32)cc1 was read as IEC-6 cytotox 40*, KLF5 inhibitor 24, APP 5UTR inh 27, Ba/F3 V617F tox -1, BaF3 parental 0 and IEC-6 tox confirm 33*.
For Cc1ccc(N(C)S(=O)(=O)c2ccc(-c3cnc(C4CC4)o3)cc2)cc1 the results were IEC-6 cytotox 76*, KLF5 inhibitor 52 and IEC-6 tox confirm 55*.
